Assay results as given in PubChem BioAssay (NCATS).
Inconclusive results are not listed. Active and inactive are the calls of the source. Calls follow the shape of the dose curve; as a rule, active = well fitted inhibition curve with a large enough effect; inconclusive = small, poorly fitted or top-dose-only effect; inactive = flat fitted curve, though single readings scatter.

Test system: Zika virus NS2B-NS3 protease
Experiment: Primary screen GU AMC qHTS for Zika virus inhibitors (AID 1347154); also: nearly all actives have a fitted effect of over 70% in size;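 as to activity change, negative = inhibition: 0% = no-inhibitor control and -100% = no-enzyme control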
Conditions: Zika NS2B-NS3 unlinked protease, AMC fluorogenic substrate; series mostly up to 54.1 µM; activity change, negative = inhibition: at the top concentration
How it was run: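 Unlinked Zika NS2B hydrophilic domain/NS3 protease domain noncovalent complex (25 nM final) in 10 mM Tris-HCl pH 8.0, 0.01% Tween 20, with AMC peptide substrate. Fluorescence (ex 340, em 450 nm) change over 15 min, room temperature; percent inhibition fitted to 4-parameter Hill equation.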
Potency is read from the fitted curve at half-maximal effect.

| Structure (SMILES) | Potency | activity change, negative = inhibition |
| --- | --- | --- |
| COC(=O)N[C@H](C(=O)N1CCC[C@@H]1c1ncc(-c2ccc(-c3ccc(-c4cnc([C@@H]5CCCN5C(=O)[C@@H](NC(=O)OC)C(C)C)[nH]4)cc3)cc2)[nH]1)C(C)C | 30.4 µM (active) |  |
| O=C1NC(=O)C(=Cc2ccc(-c3ccc(F)cc3)o2)S1 |  | -10.6% (inactive) |
| c1ccc2c(Cc3c[nH]c4ccccc34)c[nH]c2c1 |  | -6.38% (inactive) |
| COc1ccc2c3c1OC1C[C@@H](O)C=C[C@@]31CCN(C)C2 (stereo not given in full) |  | -5.16% (inactive) |
| Cc1c(O)cccc1C(=O)N[C@@H](CSc1ccccc1)[C@H](O)CN1C[C@H]2CCCC[C@@H]2C[C@@H]1C(=O)NC(C)(C)C |  | -5.65% (inactive) |
| Clc1cc(Cl)cc(CNc2ncncc2-c2ccc3c(c2)OCO3)c1 |  | -4.82% (inactive) |
| O=C(O)Cc1cccc2ccccc12 | inactive |  |
| Cc1cnc(C(=O)O)c[n+]1[O-] |  | 11.5% (inactive) |
| CC=C(C)C(=O)O[C@H]1C(C)=C[C@]23C(=O)[C@@H](C=C(CO)[C@@H](O)[C@]12O)[C@H]1[C@@H](C[C@H]3C)C1(C)C |  | -4.93% (inactive) |
| N[C@@]1(C(=O)O)CS(=O)(=O)[C@H]2[C@H](C(=O)O)[C@H]21 |  | 0.353% (inactive) |
| CC(C)n1cnc2c(NCCCCCCNC(=O)OC(C)(C)C)nc(NCCO)nc21 |  | -12.6% (inactive) |
| COc1cccc2c1CCCC2CCCN1CCN(C2CCCCC2)CC1 (stereo not given) | inactive |  |
| C[C@@H](O)[C@H]1C(=O)N2C(C(=O)O)=C(S[C@@H]3CN[C@H](C(=O)N(C)C)C3)[C@H](C)[C@H]12 | inactive |  |
| COc1ccc(-c2coc3cc(O)ccc3c2=O)cc1 | 26.7 µM (active) |  |
| O=C1c2ccccc2-[n+]2ccc3c([nH]c4ccccc43)c21 |  | 1.46% (inactive) |
